Compound activity as filed in PubChem BioAssay.
LYPLA2 inh: counter-screen for PME1 inhibitors: inhibitors of human LYPLA2 | O95372 | recombinant LYPLA2, FP-Rh probe fluorescence polarization | inhibition, % at 5.9 µM | 320,000 tested, 0.38% active | AID 2177;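 active = inhibition above the screen-wide mean plus 3 SD, limit set per campaign, cut at about 26% in these data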;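 also: 0% = LYPLA2 with DMSO and 100% = wells lacking LYPLA2 enzyme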
Target sequence (O95372 whole entry, looked up): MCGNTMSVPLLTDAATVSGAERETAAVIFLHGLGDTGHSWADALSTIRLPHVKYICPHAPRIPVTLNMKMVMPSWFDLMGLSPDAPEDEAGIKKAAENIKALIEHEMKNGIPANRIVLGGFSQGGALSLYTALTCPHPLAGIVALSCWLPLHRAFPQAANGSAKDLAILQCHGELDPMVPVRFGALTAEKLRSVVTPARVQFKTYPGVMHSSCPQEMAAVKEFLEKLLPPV
PME-1 primary: PME-1 (human) inhibition. Q9Y570. recombinant PME-1, FP-Rh probe fluorescence polarization. inhibition, % at 5.9 µM. 320,000 tested, 0.53% active;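 active = inhibition above the campaign mean of all compounds plus 3 SD, cut at about 26% in these data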;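 also: competitive labeling of PME-1 active site by serine hydrolase directed probe; 0% = PME-1 with DMSO and 100% = wells lacking PME-1 enzyme; inhibitors block probe labeling so polarization falls and inhibition rises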
PAD4 inh: inhibitors of human PAD4. Q9UM07. recombinant PAD4, RCA probe fluorescence polarization. inhibition, % at 6.36 µM. 330,000 tested, 0.41% active. AID 485272;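 active = percent inhibition above a cutoff equal to the mean of all tested compounds plus 3 SD, cut at about 15% in these data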;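 also: 0% = PAD4 with RCA probe and DMSO and 100% = probe without PAD4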
GSTO1 counter: GSTO1 inhibition, counter-screen for RBBP9 inhibitors; recombinant GSTO1, activity-based probe fluorescence polarization; inhibition, % at 5.96 µM; 300,000 tested, 1.1% active;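 active = inhibition above the campaign mean inhibition plus 3 SD, cut at about 35% in these data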;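 also: 0% = GSTO1-1 with DMSO and 100% = wells lacking GSTO1-1 enzyme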
LYPLA1 counter: counter-screen for PME1 inhibitors: inhibitors of human LYPLA1; O75608; recombinant LYPLA1, FP-Rh probe fluorescence polarization; inhibition, % at 5.9 µM; 320,000 tested, 0.16% active; AID 2174;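 active = inhibition above the mean of all tested compounds plus 3 SD, set per campaign, cut at about 14% in these data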;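 also: inhibitors block serine hydrolase probe labeling of LYPLA1 so polarization falls; 0% = enzyme with DMSO and 100% = wells lacking LYPLA1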
Target sequence (O75608 whole entry, looked up): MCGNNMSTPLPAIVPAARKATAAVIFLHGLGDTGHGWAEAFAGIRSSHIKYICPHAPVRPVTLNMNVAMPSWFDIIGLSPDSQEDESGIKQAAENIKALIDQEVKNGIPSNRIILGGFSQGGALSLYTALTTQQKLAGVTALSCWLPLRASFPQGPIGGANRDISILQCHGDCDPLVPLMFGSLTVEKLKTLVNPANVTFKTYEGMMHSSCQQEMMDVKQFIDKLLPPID
Fam108B inh: Fam108B inhibition, counter-screen for RBBP9 inhibitors; 300,000 tested, 0.33% active; inhibition, % at 9.51 µM; AID 1947; recombinant Fam108B, FP-Rh probe fluorescence polarization;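 active = inhibition above the screen mean inhibition plus 3 SD, computed separately per campaign, cut at about 18% in these data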;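 also: inhibitors lower polarization as less probe binds the enzyme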
GSTO1 inh conf: GSTO1 (human) inhibition, confirmation; shares compounds with GSTO1 counter; recombinant GSTO1, probe fluorescence polarization; inhibition, % at 5.96 µM; 2,400 tested, 54% active;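 active = inhibition above the primary screen's cutoff, its mean inhibition plus 3 SD, cut at about 35% in these data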;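 also: loss of polarization as inhibitors block binding of rhodamine sulfonate ester activity probe; 0% = GSTO1 with DMSO and 100% = wells lacking GSTO1 enzyme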
* = called active by the depositor; . = no result given. In the library only some 1.8% were active in any assay of this set; here they are far more common.

SMILES | LYPLA2 inh | PME-1 primary | PAD4 inh | GSTO1 counter | LYPLA1 counter | Fam108B inh | GSTO1 inh conf
COc1ccc(CCNC(=O)c2ccc3nc(-c4ccco4)c(-c4ccco4)nc3c2)cc1OC | 6 | 16 | -13 | 39* | -9 | 9 | 14
COc1ccc(NC(=O)CCN2CCN(S(=O)(=O)c3ccc(Br)cc3)CC2)cc1 | 6 | 5 | 1 | 71* | 0 | 1 | 6
COc1ccc(NC(=O)CN(C)C(=O)c2cc3c(s2)CCC3)cc1 | -1 | -1 | -4 | 59* | -4 | -1 | 17
O=C(CN1CCN(C(=O)CN2C(=O)NC3(CCCC3)C2=O)CC1)Nc1cccc(F)c1 | 6 | -2 | 1 | . | 4 | . | .
Cc1c(C)c2cc(Cl)c(O)c(CN(C)C)c2oc1=O | 6 | 0 | -2 | 0 | 4 | 2 | .
NC(=O)c1c(NC(=O)c2cnccn2)sc2c1CCCC2 | 2 | -2 | 3 | 3 | 2 | 0 | .
Cc1ccc(NC(=O)C(c2ccccc2)c2ccccc2)nc1 | -6 | 2 | -3 | 3 | -5 | 1 | .
Nc1nc2ncc(-c3ccsc3)c(N)n2n1 | 1 | -3 | -4 | 4 | -1 | 0 | .
O=C(Nc1ccccc1)c1cn(CCBr)cn1 | 4 | -2 | 0 | 62* | -2 | 1 | 73*
Oc1ccc(/C=N/N(c2ccccc2)c2ccccc2)c(O)c1O | -3 | 2 | -7 | 51* | -9 | 4 | 5
Cc1csc(SCC(=O)Nc2nncs2)n1 | 3 | -5 | 2 | 2 | 1 | 0 | .
CCC(Sc1nc(-c2cccc(OC)c2)c(C#N)c(=O)[nH]1)C(=O)Nc1nnc(C(C)C)s1 (configuration not stated) | 3 | 1 | 1 | 50* | -3 | -2 | 62*
O=[N+]([O-])c1ccc(-c2ccc(C=Nc3cccc4ccccc34)o2)cc1 | 3 | -2 | 24* | 63* | 0 | -2 | 5
O=C1CC(c2ccc(O)c(O)c2)Oc2cc(O)cc(O)c21 (configuration not stated) | 1 | -6 | -4 | 43* | -7 | -7 | 16
O=[N+]([O-])c1cccc(-c2nc(-c3ccccc3)c(-c3cccs3)[nH]2)c1 | 1 | 2 | -5 | -4 | 2 | -2 | .
C=CCNC(=O)CC(=O)N/N=C/c1ccc(C(=O)OC)cc1 | -1 | -3 | 4 | -1 | 0 | 6 | .
Cc1ccc2c(c1)C(=C(C#N)C#N)C(=O)N2CCN1CCCCC1 | 0 | 8 | -2 | 9 | -3 | 1 | .
Fc1ccc(Cn2c(SCc3ccc(F)c(F)c3)nnc2C(F)(F)F)cc1 | 5 | 1 | 0 | 3 | 1 | 3 | .
O=C(OCC(=O)N1CCC(Cc2ccccc2)CC1)c1cncc(Br)c1 | . | . | -1 | . | . | . | .
CC(=O)c1cccc(NC(=O)C2CCN(C(=O)c3ccc([N+](=O)[O-])cc3)CC2)c1 | 18 | -3 | 3 | 3 | 0 | 5 | .
COc1cccc(CN(C)C(=O)c2ccc(COc3ccc(Cl)cc3)cc2)c1OC | 21 | -1 | 1 | 2 | 3 | 0 | .
COCC(C)OC(=O)c1c(N)n(CC(C)C)c2nc3ccccc3nc12 (configuration not stated) | 3 | -3 | -18 | 45* | 1 | -1 | 2
O=C(NCCS(=O)(=O)N1CCN(c2ccccc2F)CC1)c1cc(=O)c2ccccc2o1 | 6 | -4 | -1 | -6 | 2 | 0 | .
CNc1oc(-c2ccccc2Cl)nc1C#N | 0 | -4 | -3 | 0 | 3 | 2 | .
COc1ccc2[nH]c3c(c2c1)CCN1C(=O)C(CC(=O)NCCCn2ccnc2)C[C@H](C(=O)N2CCCCC2)[C@@]31C (some centres not stated) | . | . | -5 | . | . | . | .
SMILES | LYPLA2 inh | PME-1 primary | PAD4 inh | GSTO1 counter | LYPLA1 counter | Fam108B inh | GSTO1 inh conf
COc1cccc(CNC(=O)C2CCN(S(=O)(=O)N3CC(C)CC(C)C3)CC2)c1 (configuration not stated) | 4 | 6 | 5 | -3 | 6 | 0 | .
COc1ccc(N/N=C(C)/C(=N/O)C(=O)Nc2ccccc2)cc1 | -5 | 0 | -3 | 40* | -3 | -1 | 15
CC(C)(C)N=C1SCC(C)(/C=N/O)S1 (configuration not stated) | -1 | -15 | 1 | 42* | -2 | -3 | 9
CCC(NC(=O)CN1CCN(C(=O)c2cccs2)CC1)c1ccc(C)cc1 (configuration not stated) | -4 | 4 | 0 | . | 1 | . | .
COc1ccc(Nc2ncnc3c2cnn3-c2ccccc2)cc1OC | 1 | 5 | -1 | 3 | 3 | 3 | .
Cc1ccc(S(=O)(=O)N(C(=O)c2ccncc2)c2ccc(OC(=O)c3ccncc3)c3ccccc23)c(C)c1 | 0 | 4 | -18 | 55* | 4 | 3 | 9
COc1ccc(CCn2c(N)c(C(=O)NCc3ccco3)c3nc4ccccc4nc32)cc1OC | -6 | 9 | -16 | 52* | -5 | 7 | 0
Cc1cccc(N/N=C/c2ccc(O)c(O)c2O)c1 | -3 | 1 | 0 | 56* | -9 | 7 | 23
N/C(=C\C(=O)c1cc(Cl)ccc1O)C(Cl)(Cl)Cl | 5 | -2 | -2 | 65* | 1 | -1 | 77*
CN1CCc2cccc3c2[C@H]1Cc1ccc(O)c(O)c1-3 | -3 | -8 | 6 | 89* | -4 | -5 | 6
O=[N+]([O-])c1ccccc1N/N=C/c1cccc(O)c1O | 1 | 3 | 1 | 49* | 4 | 8 | 8
Cc1ccc(NC(=O)c2cccc(S(=O)(=O)N3CCN(c4ccc(F)cc4)CC3)c2)nc1 | 3 | -3 | 1 | -9 | -3 | -3 | .
O=c1oc2ccccc2c2oc3cc(O)c(O)cc3c12 | -14 | 3 | 4 | 49* | -16 | 16 | 14
COc1ccc(Oc2ccc(C(F)(F)F)cc2NC(=O)CC(CC(=O)O)c2ccccc2)cc1 (configuration not stated) | 3 | -1 | 4 | 43* | 1 | 3 | 2
Cc1ccc(S(=O)(=O)Nc2ccc(O)c3cccnc23)cc1 | 2 | 1 | 6 | 50* | 0 | -4 | 0
CCN(CC)CCCNc1nc2ccccc2[nH]1 | 1 | -1 | 4 | 9 | 1 | -1 | .
c1csc(C2Nc3cccc4cccc(c34)N2)c1 | -2 | 5 | -2 | 44* | -5 | 11 | 21
O=C(OCC(=O)N1CCCC1=O)c1nc(Cl)c(Cl)c(Cl)c1Cl | -6 | -6 | -5 | 40* | -3 | 0 | 24
O=C(OCCN=C1NS(=O)(=O)c2ccccc21)c1ccccc1F | 0 | 1 | -8 | -6 | -1 | -3 | .
